Assay outcomes: PubChem BioAssay, National Center for Advancing Translational Sciences (NCATS)
This is one part of a sample in which hits are shown more often than they occur.
Glioma ERSR ind = ER stress response induction in glioma | U87-MG GRP78 promoter luciferase reporter, 16 h | Potency, µM, for the others: top-dose activation, usual class: activators | 420,000 compounds, 0.02% hits | AID 602332; also: series mostly up to about 76 µM; % of control where 0% means no effect; nearly all actives have a fitted effect of over 35% in size
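ERSR induction read as luciferase luminescence (Bright-Glo, 10 min at room temperature) in stably transfected human U87-MG glioma cells exposed to compounds for 16 h, using GRP78 as sensor.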
VDR inhibitor = blocks the human vitamin D receptor; AID 504847; P11473; Potency, µM, inactives show max response, negative = inhibition, usual class: inhibitors; VDR-SRC2-3 peptide fluorescence polarization, 2 h; 400,000 compounds, 0.93% hits; also: % is scaled to controls: 0 for no effect and ±100 for the full control effect
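The screen uses fluorescence polarization to detect compounds that interfere with recruitment of the SRC2-3 coactivator peptide to VDR; plates are read after 2 h at room temperature.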
12-LOX inh = inhibitors of human 12S-lipoxygenase ALOX12 | P18054 | purified 12hLO, xylenol orange hydroperoxide absorbance | 580,000 compounds, 1.1% hits | Potency, µM (titrated, usually from 108 µM), for the others: at the top dose activity change, negative = inhibition, hits mostly inhibitors; also: % is scaled to controls: 0 for no effect and ±100 for the full control effect
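Hydroperoxide product was detected by ferrous iron/xylenol orange as the 573 to 405 nm absorbance ratio. Arachidonic acid at 40 uM (final) was turned over for 30 min at room temperature by 150 nM human 12hLO, pH 7.0 Hepes buffer, after 15 min compound preincubation.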
Sfp inh = blocks B. subtilis Sfp PPTase activity. AID 1490. Q9F4F7. 310,000 compounds, 3.5% hits. Biochemical Sfp PPTase activity, qHTS. Potency, µM, for the others: largest response in the series, negative = inhibition, hits mostly inhibitors;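 also: the enzyme is Sfp with the accession as filed and its product quenches rhodamine fluorescence; 0% = enzyme reaction without inhibitor and -100% = no enzyme wells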
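Sfp 15 nM + cpd, 15 min RT; start w/ rhodamine-CoA 5 uM, BHQ-2-YbbR 12.5 uM (final); 50 mM Hepes pH 7.6, 10 mM MgCl2, 0.01% NP-40, 0.01% BSA; read 525/598 nm at 0 and 30 min.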
G9a block = G9a (human) methyltransferase inhibition; G9a H3K9 monomethylation, AlphaScreen, 2 h; Potency, µM (highest dose often 102 µM), without a hit: top-dose activity, negative = inhibition, actives largely listed as inhibitors; 350,000 compounds, 8.8% hits; AID 504332; also: % is scaled to controls: 0 for no effect and ±100 for the full control effect; nearly all actives have a fitted effect of over 75% in size
Target sequence (Q96KQ7 913-1193 limits assumed): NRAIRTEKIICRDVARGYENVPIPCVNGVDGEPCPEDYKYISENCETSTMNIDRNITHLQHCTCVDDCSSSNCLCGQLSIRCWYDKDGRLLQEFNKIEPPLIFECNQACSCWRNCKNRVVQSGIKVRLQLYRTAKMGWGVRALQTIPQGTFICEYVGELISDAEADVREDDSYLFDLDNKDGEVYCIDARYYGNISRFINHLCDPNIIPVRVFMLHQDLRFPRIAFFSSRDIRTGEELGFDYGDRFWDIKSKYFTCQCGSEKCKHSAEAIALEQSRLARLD
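Quantitative HTS format: methyltransferase activity on a biotin-tagged H3K9 peptide is measured by AlphaScreen, using a rabbit anti-monomethyl-H3K9 antibody with streptavidin donor and anti-IgG acceptor beads. Final levels are 20 nM enzyme, 500 nM peptide, 20 uM SAM; 2 h RT.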
Starred values were filed as active, the others as inactive; ? = inconclusive; nt = no result shown; [ ] = another dose, or the depositor's remark. Calls follow the shape of the dose curve; as a rule, active = well fitted curve in the direction sought with a large enough effect; inconclusive = small, poorly fitted or top-dose-only effect, or another doubt; inactive = no such curve, though single readings can be large; an effect the other way counts as inactive or inconclusive. Potency is read from the fitted curve at half-maximal effect.

SMILES | Glioma ERSR ind | VDR inhibitor | 12-LOX inh | Sfp inh | G9a block
CN(Cc1ccccc1)C(=O)NC1CCCC(C(F)(F)F)C1 (configuration not stated) | nt | nt | -25% | nt | nt
O=C(c1cc(C2CC2)on1)N1CCCC(N2CCN(c3cccc(C(F)(F)F)c3)CC2)C1 (configuration not stated) | -8% | 3% | 0% | 6% | 79µM*
N#CC1C(=O)c2ccccc2C1c1ccccc1 (configuration not stated) | -14% | 45µM* | ? | nt | nt
Cc1cc(C)cc(NC(=O)CSc2ccc(-c3ccco3)nn2)c1 | 1% | -12% | -15% | 22µM* | 25µM*
COc1cccc(/C=N/N2C(=O)NC3(CCCCC3)C2=O)c1O | -2% | -14% | ? | 3% | 16µM*
O=C(CNC(=O)C1CC1)NC(c1ccccc1)c1cc2ccccc2o1 (configuration not stated) | nt | nt | 26% | nt | nt
CC(C)CCN1CC(Oc2cccc(C(=O)N3CCOCC3)c2)C1 | nt | nt | -2% | nt | nt
CCOC(=O)c1ccc(S(=O)(=O)N2CC(=O)Nc3ccccc32)cc1 | -3% | -21% | ? | -21% | 10µM*
Cc1ccc(F)cc1NC(=O)c1nn(Cc2ccccc2)c(=O)c2ccccc12 | nt | nt | -1% | nt | nt
Cc1ccc(CC2CC(=O)N(Cc3ccco3)C2=O)cc1 (configuration not stated) | 0% | ? | ? | 35µM* | 40µM*
COc1cc(NC(=O)c2cc(=O)c3ccccc3o2)cc(OC)c1 | nt | nt | -24% | nt | nt
COc1ccccc1C(=O)NNC(=O)c1cccc(C)c1 | -6% | 71µM* | -16% | 1% | nt
CC1S/C(=N/N=C/c2ccco2)N(Cc2ccc(F)cc2)C1=O (configuration not stated) | 5% | -16% | ? | -7% | 50µM*
CCONC(=O)CC1Sc2ccc(C(F)(F)F)cc2NC1=O (configuration not stated) | nt | nt | 5% | nt | nt
COc1ccc2nc(N=Nc3c(O)ccc4ccccc34)sc2c1 | nt | nt | nt | 3% | 3.2µM*
Cc1ccc(S(=O)(=O)N2CCCCC2)cc1NC(=O)Cc1c[nH]c2ccccc12 | -5% | -8% | -14% | 0% | -5%[59 µM]
Cc1cccc(Nc2nnc(-c3ccc(C)c(S(=O)(=O)N4CCN(C)CC4)c3)c3ccccc23)c1 | 2% | -10% | -11% | nt | 18µM*
COc1ccc(N2CCN(C(=S)NC(=O)c3cccs3)CC2)c([N+](=O)[O-])c1 | -1% | -1% | ? | 8% | 32µM*
NC1=NC(=O)C(CC(=O)Nc2ccc3c(c2)OCO3)S1 (configuration not stated) | 0% | 5% | 3% | 14% | 50µM*
Cc1[nH]c2ccccc2c1/C=N/NC(=O)c1cccc(F)c1 | 1% | -12% | -5% | -3% | nt
Cc1ccc(NC(=O)CCn2cccc2)cc1C | -1% | 13% | -16% | -7% | 50µM*
COc1ccc(-c2oc3cccnc3c2C#CCO)cc1 | -4% | 16% | nt | 6% | 50µM*
CCCCc1ccc(Nc2nc(N3CCOCC3)nc(N3CCOCC3)n2)cc1 | -5% | -14% | -23% | -5% | 50µM*
Nc1nc(SCC(=O)Nc2cccc(Oc3ccccc3)c2)n[nH]1 | -4% | -12% | -9% | -4% | 16µM*
CC(C)COc1ccc(C(=O)OCC(=O)NCc2cccs2)cc1 | -1% | -13% | -14% | nt | nt
SMILES | Glioma ERSR ind | VDR inhibitor | 12-LOX inh | Sfp inh | G9a block
O=C(O)c1cc(C(=O)O)cc(-c2ccc(/C=c3/sc4nc5ccccc5n4c3=O)o2)c1 | -1% | 8% | nt | 7.1µM* | 2µM*
COc1ccc(OC)c(NC2c3ccccc3C(=O)N2c2cccnc2)c1 (configuration not stated) | -2% | 25% | -3% | -30% | 50µM*
COC(=O)NC(NC(=O)OC)C(Cl)Cl | nt | nt | 42% | nt | nt
CCc1ccc(OC(=O)c2ccc(OC)cc2)c(Br)c1 | nt | nt | -11% | nt | nt
CCCCn1c(C23CC4CC(CC(C4)C2)C3)n[nH]c1=S | -4% | -10% | ? | -15% | nt
COc1cccc(C2CCN(Cc3cn(-c4ccccc4)nn3)C2)c1OC (configuration not stated) | nt | nt | -5% | nt | nt
CCCCN1C(=O)NC(c2ccccc2OC)C2=C1COC2=O (configuration not stated) | nt | nt | -14% | nt | nt
Nc1ccc(-c2cc3ccccc3[nH]2)cc1 | 1% | nt | nt | nt | nt
Cc1cccc(C)c1-n1nnnc1C(C1CC1)N1CCN(C/C=C/c2ccccc2)CC1 (configuration not stated) | -5% | nt | -25% | nt | nt
O=C(CSc1nc2ccsc2c(=O)n1CC1CCC(C(=O)O)CC1)c1ccc(F)cc1 (configuration not stated) | -1% | 15% | 7% | 1% | ?
CC(C)(C)N(C(=O)Cn1nnc(-c2ccc(F)cc2)n1)C(C(=O)NC1CCCC1)c1ccncc1 (configuration not stated) | -4% | -15% | -14% | 6% | 7.1µM*
CCOc1ccc2c(c1)cc(C(=O)NCCOc1ccc(Cl)cc1)n2C | nt | nt | 104% | nt | nt
Cc1nnc(SC/C=C/c2ccccc2)n(N)c1=O | -2% | -25% | -1% | 9% | -1%
CSc1cccc(NC(=O)COc2cccc(-c3nnc4n3CCCC4)c2)c1 | nt | nt | 27% | nt | nt
O=C(CSc1nc2ccccc2c(=O)n1-c1ccccc1)N1CCCCC1 | nt | nt | -38% | nt | nt
COc1ccc(CC(=O)N2N=C(c3ccncc3)CC2(O)C(F)(F)F)cc1 (configuration not stated) | -1% | 2% | 2% | 24% | 20%
O=C(O)C(c1ccccc1)N1C(=O)/C(=C/c2cccs2)SC1=S (configuration not stated) | -5% | -16% | ? | -13% | nt
COc1cc(C2NC(=O)C(C#N)=C(Nc3cccc(C)c3)S2)ccc1O (configuration not stated) | 4% | 32µM* | ? | 20µM* | 45µM*
CCN(CC)c1ccc(NC(=O)CN2CCN(CC(=O)Nc3ccc(F)cc3)CC2)cc1 | -3% | 5% | -17% | -12% | 2.2µM*
COC(=O)c1ccc(OCc2ccccc2C#N)c(OC)c1 | nt | nt | -15% | nt | nt
O=C(O)c1cc(NN=Nc2cccc(S(=O)(=O)O)c2)cc([N+](=O)[O-])c1 | -5% | -17% | -4% | 5% | -12%
CCOc1ccc(Nc2c3ccccc3nc3ccccc23)cc1 | 5% | -4% | ? | -12% | 32µM*
Cc1ccc(C(C)C)cc1OCC(=O)NNC(=O)Nc1ccccc1 | 0% | 12% | 7% | 5% | 79µM*
CCCCC(=O)NC(c1ccc(OC)cc1)c1ccc2cccnc2c1O (configuration not stated) | -5% | nt | ? | nt | nt
CCCN1C(=O)C(C)=C(C)C1c1cn(C)c2ccccc12 (configuration not stated) | nt | nt | -27% | nt | nt
